Experimental data from PubChem BioAssay (NCATS).
Inconclusive results are not listed. Active and inactive are the calls of the source. The call rests on the fitted dose curve; in most records, active means well fitted curve in the direction sought with a large enough effect; inconclusive means small, poorly fitted or top-dose-only effect, or another doubt; inactive means no such curve, though single readings can be large; an effect the other way counts as inactive or inconclusive.

What was measured:
MCC-26 = test: qHTS assay to identify novel small-molecules to repurpose for Merkel cell carcinoma treatment (AID 1296009); details: MCC and control cell lines, CellTiter-Glo viability, 72 h; series mostly up to 46 µM; further: nearly all actives have a fitted effect of over 60% in size
In short: (§1)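 72 hr, 37 degree celsius; NPC 8-pt / MIPE 11-pt dose response; compound pinned in DMSO; CellTiter-Glo, 10 min RT, luminescence; normalized to no-cell and DMSO controls.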

MKL-2 = test: as above; details: MCC and control cell lines, CellTiter-Glo viability, 72 h; series mostly up to 46 µM
In short: as §1

UISO = test: as above; details: MCC and control cell lines, CellTiter-Glo viability, 72 h; series mostly up to 46 µM
In short: as §1

C33A = test: Primary qHTS to identify gynecologic anti-cancer compounds using libraries of approved drugs and bioactive compounds (AID 1345084); details: Gynecologic cancer cell panel viability, ATPlite luminescence, 48 h; series mostly up to 57.5 µM; further: nearly all actives have a fitted effect of over 55% in size
In short: (§2)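 Five-concentration response, 48 h; readout is ATP-driven luciferase luminescence.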

CASKI = test: as above; details: Gynecologic cancer cell panel viability, ATPlite luminescence, 48 h; series mostly up to 57.5 µM
In short: as §2

Es-2 = test: as above; details: Gynecologic cancer cell panel viability, ATPlite luminescence, 48 h; series mostly up to 57.5 µM
In short: as §2

HeLa = test: as above; details: Gynecologic cancer cell panel viability, ATPlite luminescence, 48 h; series mostly up to 57.5 µM
In short: as §2

WaGa = test: qHTS assay to identify novel small-molecules to repurpose for Merkel cell carcinoma treatment (AID 1296009); details: MCC and control cell lines, CellTiter-Glo viability, 72 h; series mostly up to 46 µM; further: nearly all actives have a fitted effect of over 60% in size
In short: as §1

MKL-1 = test: as above; details: MCC and control cell lines, CellTiter-Glo viability, 72 h; series mostly up to 46 µM
In short: as §1

Measured: Potency
Potency means the concentration at half of the fitted maximal effect.

CN(C)CC(=O)N1CCC(c2ccc(NC(=O)c3ncc(C#N)[nH]3)c(C3=CCCCC3)c2)CC1
not listed: WaGa | MKL-1
inactive: all other assays above

Cc1cncc2cccc(S(=O)(=O)N3CCCN(C(=O)CN)C[C@@H]3C)c12
not listed: HeLa | WaGa | MKL-1
inactive: all other assays above

Cn1cc(-c2cnn3c(N)c(Br)c([C@H]4CCCNC4)nc23)cn1
active: MKL-2 1.32 µM | WaGa 1.32 µM
inactive: MCC-26

COc1ccc2cc([S+]([O-])Cc3ncc(C)c(OC)c3C)nc2c1
inactive: MCC-26 | MKL-1 | WaGa

CCOc1cc2ncc(C#N)c(Nc3ccc(OCc4ccccn4)c(Cl)c3)c2cc1NC(=O)C=CCN(C)C
inactive: MCC-26 | MKL-1 | WaGa

CCCCCCCCCCCC(CC1OC(=O)C1CCCCCC)OC(=O)C(CC(C)C)NC=O (stereo unspecified)
inactive: MCC-26 | MKL-1 | UISO | WaGa

OCCNC1CCCc2c1[nH]c1ccc(-c3ccccc3)cc21 (stereo unspecified)
inactive: MCC-26 | Es-2
active: MKL-2 26.4 µM | HeLa 8.91 µM

C[C@]12CC[C@@H]3c4ccc(O)cc4CC[C@H]3[C@H]1CC[C@H]2O
inactive: MCC-26 | MKL-2

O=C(O)c1ccc(Nc2ncc3c(n2)-c2ccc(Cl)cc2C(c2c(F)cccc2F)=NC3)cc1
inactive: MCC-26 | MKL-2 | UISO | C33A | Es-2

COc1cc(C)c(C=CC(C)=CC=CC(C)=CC(=O)O)c(C)c1C
inactive: MCC-26 | MKL-1 | UISO | WaGa

CN1C(C(=O)Nc2ccccn2)=C(O)c2sc(Cl)cc2S1(=O)=O
inactive: MCC-26 | MKL-1 | UISO | WaGa

CCc1cnn2c(NCc3ccc[n+]([O-])c3)cc(N3CCCC[C@@H]3CCO)nc12
active: MCC-26 83.3 nM | MKL-2 0.0418 µM | UISO 93.5 nM

N=c1ccn2c(n1)O[C@H]1[C@@H](O)[C@@H](CO)O[C@H]12
inactive: MCC-26
active: UISO 526 nM | WaGa 2.09 µM
